High-throughput results from PubChem BioAssay.
LmPK inh = LmPK (Leishmania mexicana) enzyme inhibition | Q27686 | purified LmPK, Kinase-Glo ATP luminescence, 1 h | Potency, µM (top dose mostly 57.5 µM), for the others: at the highest dose activity change, negative = inhibition, usual class: inhibitors | 0.37% of 290,000 active; note: potency is the fitted concentration of half-maximal effect; % is set by controls: 0 for no effect and ±100 for the full control effect
Target sequence (Q27686 whole entry, looked up): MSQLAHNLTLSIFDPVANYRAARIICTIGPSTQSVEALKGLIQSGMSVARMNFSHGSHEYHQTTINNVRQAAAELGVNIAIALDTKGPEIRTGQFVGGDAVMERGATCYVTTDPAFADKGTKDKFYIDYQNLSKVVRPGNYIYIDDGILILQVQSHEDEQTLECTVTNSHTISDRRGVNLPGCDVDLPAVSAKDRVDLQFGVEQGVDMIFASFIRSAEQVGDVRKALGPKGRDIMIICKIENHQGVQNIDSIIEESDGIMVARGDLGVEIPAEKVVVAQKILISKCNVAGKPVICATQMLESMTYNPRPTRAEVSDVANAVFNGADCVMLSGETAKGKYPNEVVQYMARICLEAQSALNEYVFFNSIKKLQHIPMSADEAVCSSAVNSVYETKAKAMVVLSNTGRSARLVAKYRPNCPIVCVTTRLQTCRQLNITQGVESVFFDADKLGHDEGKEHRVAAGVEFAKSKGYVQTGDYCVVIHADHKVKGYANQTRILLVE
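ATP generated from ADP (0.1 mM) and PEP (0.5 mM) by 0.1 nM LmPK over 1 h at room temperature (pH 7.2 imidazole buffer) was detected by coupled luciferase luminescence. Values were normalized to uninhibited and no-enzyme wells.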
Pf growth 48h = P. falciparum growth inhibition at 48 hours (one generation); P. falciparum luciferase growth in erythrocytes, 48 h; Potency, µM (top dose mostly 28.7 µM), without a hit: top-dose activity change, negative = inhibition, usual class: inhibitors; 5.9% of 310,000 active; note: potency is the fitted concentration of half-maximal effect; % is set by controls: 0 for no effect and ±100 for the full control effect
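Cell-based growth assay: transgenic P. falciparum expressing firefly luciferase, cultured in red cells within RPMI 1640 containing 0.5% w/v Albumax, 24 mM bicarbonate and gentamycin. A drop in luciferase activity indicates inhibition.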
Shiga inhibitor = inhibitors of Shiga toxin in Vero cells | Vero cells, Shiga toxin protein synthesis inhibition reporter | inhibition, % at 38.7 µM | 9.2% of 290,000 active; in the data active = inhibition mostly above about 28%, no sharp cut-off; inactive = mostly below about 43%; note: 0% is about no effect
Pf growth 96h = P. falciparum growth inhibition at 96 hour, primary screen for plastid delayed-death inhibitors | P. falciparum luciferase reporter growth, 96 h | Potency, µM (series often up to 28.7 µM), for inactives: at the highest dose activity change, negative = inhibition, usual class: inhibitors | 6.9% of 320,000 active | AID 504834; note: potency is the fitted concentration of half-maximal effect; % is set by controls: 0 for no effect and ±100 for the full control effect
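P. falciparum expressing integrated firefly luciferase, in erythrocytes at 2% hematocrit, 0.05% parasitemia, incubated with compounds 96 h at 37 C, 5% CO2. Growth inhibition read as loss of luminescence; two-generation exposure targets delayed-death apicoplast inhibitors.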
CHX counter = counter-screen hit for Shiga toxin inhibitors, cycloheximide; cell reporter, cycloheximide protein synthesis inhibition counterscreen; max response, %; 12% of 300,000 active; AID 2314; in the data active = max response mostly above about 13%, no sharp cut-off; inactive = mostly below about 14%; note: read at 38.3 µM for the half of the compounds with a filed dose; 0% is about no effect
An asterisk follows results filed as active; [ ] = dose if it differs, or a comment. Only some compounds are listed: those with a hit (about 22% of all), similar ones and a draw of the others. Unless noted, calls come from the whole dose curve; as a rule, active = well fitted inhibition curve with a large enough effect; inconclusive = small, poorly fitted or top-dose-only effect, or another doubt; inactive = no such curve, though single readings can be large or run the other way.

Results for CC1CN(CC(=O)Nc2cccc(C(=O)Nc3cccc(C(F)(F)F)c3)c2)CC(C)O1 (configuration not stated) ?
LmPK inh: 6.7%; Shiga inhibitor: -4.0; Pf growth 96h: 0.147µM*; CHX counter: -3.0

What do the screens show for `C=CCn1c2ccccc2n2nc(C)c(=O)nc12`?
LmPK inh: 1.7%; Pf growth 48h: -16.8%; Shiga inhibitor: -4.3; Pf growth 96h: inconclusive; CHX counter: -1.8

What do the screens show for `Cn1c(SCC(=O)NNC(=O)c2ccccc2)nnc1C1CC1`?
LmPK inh: -5.1%; Pf growth 48h: 5.6%; Shiga inhibitor: 58.5; Pf growth 96h: -25.7%; CHX counter: -3.5

How did CC(Oc1ccccc1F)c1nnc(SCC(=O)Nc2ccc(N3CCOCC3)cc2)o1 (configuration not stated) do in these assays?
Pf growth 48h: -19.7%; Pf growth 96h: inconclusive

Results for COCc1c(C(=O)Nc2nc(C)cs2)oc2ccccc12 ?
LmPK inh: 5.6%; Pf growth 48h: 16.3%; Shiga inhibitor: 43.6*; Pf growth 96h: 43.2%; CHX counter: 24.8*

What do the screens show for `Cc1nn(C)c(C)c1CN(C)C(=O)c1nn2c(c1Br)NC(c1cccs1)CC2C(F)(F)F` (configuration not stated)?
LmPK inh: 3.9%; Pf growth 48h: inconclusive; Shiga inhibitor: -7.2; Pf growth 96h: 9.28µM*; CHX counter: -2.9

Results for CCOC(=O)C1CCCN(C(=O)c2cn(CC)c(=O)c3cc(OC)c(OC)cc23)C1 (configuration not stated) ?
LmPK inh: 0.6%; Pf growth 48h: -22.6%; Shiga inhibitor: -4.1; Pf growth 96h: 1.04µM*; CHX counter: -1.9

Results for CCOc1ccc(NC(=O)C2(c3ccc(OC)c(OC)c3)CCCC2)cc1 ?
LmPK inh: -0.4%; Pf growth 48h: inconclusive; Shiga inhibitor: -7.3; Pf growth 96h: 1.65µM*; CHX counter: -4.1

How did O=C(c1cccnc1)N1N=C(c2cccs2)CC1c1ccc(F)cc1 (configuration not stated) do in these assays?
LmPK inh: -1.6%; Pf growth 48h: 0.0%; Shiga inhibitor: -12.0; Pf growth 96h: 9.4%; CHX counter: -2.6

Results for CCCCN1CC[C@@H]2C=CC[C@H](C(=O)OC)[C@@H]2C1=O ?
Shiga inhibitor: inactive; CHX counter: -3.2

How did Cc1nn(-c2ccccc2)c2ncc(C(=O)c3cc(Cl)ccc3O)cc12 do in these assays?
LmPK inh: 3.1%; Pf growth 48h: 1.85µM*; Shiga inhibitor: 2.3; Pf growth 96h: 2.62µM*; CHX counter: -2.5

Results for CC(C)N(C(=O)CSc1nnc(-c2ccc3c(c2)OCO3)n1C)C(C)C ?
LmPK inh: 1.0%; Pf growth 48h: 3.2%; Shiga inhibitor: 15.0; Pf growth 96h: inconclusive; CHX counter: 8.6

Results for CC1(c2cccs2)CC(c2cccs2)=C(C#N)C(=O)N1 (configuration not stated) ?
LmPK inh: -0.8%; Pf growth 48h: -5.9%; Shiga inhibitor: -7.3; Pf growth 96h: -40.5%; CHX counter: 11.1

Results for O=C(Nc1nccs1)C1CC(=O)N(CCc2ccc(F)cc2)C1 (configuration not stated) ?
LmPK inh: -0.4%; Pf growth 48h: 3.3%; Shiga inhibitor: -7.2; Pf growth 96h: 12.1%; CHX counter: -5.6

What do the screens show for `CC(C)c1ccc(O)c(N)c1`?
LmPK inh: 0.6%; Pf growth 48h: inconclusive; Shiga inhibitor: 67.0*; Pf growth 96h: 2.94µM*; CHX counter: 29.6*

What do the screens show for `Cc1cc(C)n(C(=O)c2cc3sccc3[nH]2)n1`?
LmPK inh: -4.0%; Pf growth 48h: 38.8%; Shiga inhibitor: 64.1*; Pf growth 96h: -19.8%; CHX counter: 30.0*

How did Cc1cccc(NC(=O)/C(C#N)=C/c2ccccc2Cl)n1 do in these assays?
LmPK inh: -4.8%; Pf growth 48h: 28.4%; Shiga inhibitor: 41.5; Pf growth 96h: 19.3%; CHX counter: 10.0

How did Cc1ccnc(S(=O)(=O)Cc2ccc([N+](=O)[O-])cc2)n1 do in these assays?
LmPK inh: -4.6%; Pf growth 48h: 4.9%[0.00184 µM]; Shiga inhibitor: -4.3; Pf growth 96h: inconclusive; CHX counter: -0.7

Results for CCN(CC)c1ccc(/C=N/NC(=O)c2c(Cl)cnn2C)c(O)c1 ?
LmPK inh: 0.2%; Pf growth 48h: inconclusive; Shiga inhibitor: 55.7*; Pf growth 96h: inconclusive; CHX counter: 44.1*

Results for CCOC(=O)[C@H]1NN=C(C(=O)OC)[C@@H]1c1ccccc1 ?
LmPK inh: 0.4%; Pf growth 48h: 13.3%; Shiga inhibitor: -4.6; Pf growth 96h: -17.9%; CHX counter: 2.3

What do the screens show for `Cc1ccc2ccccc2c1NC(=O)Cn1nnc(-c2cccnc2)n1`?
LmPK inh: 5.8%; Pf growth 48h: 24.6%; Shiga inhibitor: -1.3; Pf growth 96h: 0.657µM*; CHX counter: -4.2

What do the screens show for `O=C(NCC(c1ccco1)N1CCc2ccccc2C1)c1cccc(Br)c1` (configuration not stated)?
Pf growth 48h: -14.3%; Pf growth 96h: -7.0%

What do the screens show for `CCC(=O)Nc1ccc(N2CCOCC2)c(S(=O)(=O)Nc2ccc(OC)cc2)c1`?
LmPK inh: 0.6%; Pf growth 48h: 6.8%; Shiga inhibitor: 17.2; Pf growth 96h: -9.4%; CHX counter: 3.0

How did COCCSc1ncnc2c1oc1nc3c(cc12)COC(C)(C)C3 do in these assays?
LmPK inh: 0.4%; Pf growth 48h: 5.8%; Shiga inhibitor: 30.4; Pf growth 96h: -1.0%; CHX counter: 23.1*

How did Cc1cc(C)n(-c2ccc(NC(=O)C3CCCCN3C(=O)c3ccc(C)s3)cc2)n1 (configuration not stated) do in these assays?
LmPK inh: -7.7%; Pf growth 48h: inconclusive; Shiga inhibitor: -16.7; Pf growth 96h: 40.2%; CHX counter: -0.5

Results for Cc1ccccc1NC(=O)/C(C#N)=C/c1ccsc1 ?
LmPK inh: 1.1%; Pf growth 48h: 1.3%; Shiga inhibitor: 36.8*; Pf growth 96h: inconclusive; CHX counter: 25.3*

Results for COC(=O)C(C(C)=O)C1=C/C(=N\S(=O)(=O)c2ccc(C)cc2)c2ccccc2C1=O (configuration not stated) ?
LmPK inh: inconclusive; Shiga inhibitor: -11.1; Pf growth 96h: inconclusive; CHX counter: -1.4

What do the screens show for `COC(=O)/C(=C1/Oc2cc3c(cc2S1)OCO3)C(F)(F)F`?
LmPK inh: 1.4%; Pf growth 48h: 36.0%; Shiga inhibitor: -0.5; Pf growth 96h: 2.5%; CHX counter: 1.4

What do the screens show for `COC(=O)c1c(C)[nH]c(C(=O)COC(=O)Cn2cc(C(F)(F)F)ccc2=O)c1C`?
Pf growth 48h: 18.8%; Pf growth 96h: 39.1%

How did CN(C)C(=O)c1ccc(Oc2ccc(C(=O)N(C)C)cc2)cc1 do in these assays?
LmPK inh: -0.9%; Pf growth 48h: 8.4%; Shiga inhibitor: 2.8; Pf growth 96h: 1.85µM*; CHX counter: 4.5

What do the screens show for `Cc1c(NC(=O)COc2cccc(Br)c2)c(=O)n(-c2ccccc2)n1C`?
LmPK inh: -6.3%; Pf growth 48h: 8.8%; Shiga inhibitor: -4.8; Pf growth 96h: 0.5%; CHX counter: -3.8
